Key:
Assay in all cases: PBM binding z-score (relative to random genomic background probes); higher = stronger binding; sequences stand for … in GC…GCGATTGACAGCGTAGAATGAAGG
[1] = system: PPARg:RXRa DBDmut IVT, anti-RXR (DBD mutation: RXRa K156A/R161A, NR concentration 270 nM, RXRa partner concentration 90 nM)
Summary of the method: (§1)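 Scanned fluorescence from custom Agilent 4×180K protein-binding microarrays was regression-normalized. Binding z-scores use random background probes as reference. Ligand-free nuclear receptor dimers were incubated on the arrays for 1 h and detected with antibodies against each partner (one per run).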

[2] = system: PPARg:RXRa IVT, anti-PPARg (NR concentration 270 nM, RXRa partner concentration 90 nM)
Summary of the method: as §1

[3] = system: PPARg DBDmut:RXRa IVT, anti-PPARg (DBD mutation: PPARg1 K132A/R137A, NR concentration 270 nM, RXRa partner concentration 90 nM)
Summary of the method: as §1

[4] = system: PPARg DBDmut IVT, anti-PPARg (DBD mutation: PPARg1 K132A/R137A, NR concentration 270 nM)
Summary of the method: as §1

[5] = system: PPARg homodimer (NR concentration 180 nM)
Summary of the method: as §1

[6] = system: PXR:RXRa (NR concentration 270 nM, RXRa partner concentration 90 nM)
Summary of the method: as §1

[7] = system: PXR homodimer (NR concentration 270 nM)
Summary of the method: as §1

[8] = system: RARa:RXR (NR concentration 270 nM, RXRa partner concentration 90 nM)
Summary of the method: as §1

[9] = system: RARa homodimer (NR concentration 270 nM)
Summary of the method: as §1

[10] = system: RARb:RXRa (NR concentration 270 nM, RXRa partner concentration 90 nM)
Summary of the method: as §1

[11] = system: RARb homodimer (NR concentration 270 nM)
Summary of the method: as §1

[12] = system: RARg:RXRa (NR concentration 270 nM, RXRa partner concentration 90 nM)
Summary of the method: as §1

[13] = system: RARg homodimer (NR concentration 270 nM)
Summary of the method: as §1

[14] = system: RXRa DBDmut IVT, anti-RXR (DBD mutation: RXRa K156A/R161A, NR concentration 90 nM)
Summary of the method: as §1

[15] = system: RXRa homodimer (NR concentration 180 nM)
Summary of the method: as §1

[16] = system: THRa:RXRa (NR concentration 90 nM, RXRa partner concentration 90 nM)
Summary of the method: as §1

[17] = system: THRa homodimer (NR concentration 90 nM)
Summary of the method: as §1

[18] = system: VDR:RXRa (NR concentration 270 nM, RXRa partner concentration 90 nM)
Summary of the method: as §1

[19] = system: VDR homodimer (NR concentration 270 nM)
Summary of the method: as §1

CCGATTGGGGCAGAAAGGTTACCATACCATCCGG
PBM binding z-score [1]: 0.436 | PBM binding z-score [2]: 1.14 | PBM binding z-score [3]: -1.01 | PBM binding z-score [4]: -0.679 | PBM binding z-score [5]: 0.221 | PBM binding z-score [6]: 1.24 | PBM binding z-score [7]: -0.318 | PBM binding z-score [8]: 1.66 | PBM binding z-score [9]: -0.348 | PBM binding z-score [10]: 1.88 | PBM binding z-score [11]: 2.03 | PBM binding z-score [12]: 1.61 | PBM binding z-score [13]: 1.25 | PBM binding z-score [14]: -0.405 | PBM binding z-score [15]: 1.75 | PBM binding z-score [16]: 0.945 | PBM binding z-score [17]: -0.567 | PBM binding z-score [18]: 0.707 | PBM binding z-score [19]: -0.225

GGAACGAGGGCTTTCGAGTTGATAGCATGGCGAT
PBM binding z-score [1]: 0.386 | PBM binding z-score [2]: -0.141 | PBM binding z-score [3]: -0.402 | PBM binding z-score [4]: -0.448 | PBM binding z-score [5]: -0.921 | PBM binding z-score [6]: 0.129 | PBM binding z-score [7]: -0.343 | PBM binding z-score [8]: 0.0983 | PBM binding z-score [9]: -0.868 | PBM binding z-score [10]: -0.36 | PBM binding z-score [11]: -0.798 | PBM binding z-score [12]: -0.258 | PBM binding z-score [13]: -0.353 | PBM binding z-score [14]: 0.228 | PBM binding z-score [15]: -0.0785 | PBM binding z-score [16]: 0.893 | PBM binding z-score [17]: -0.983 | PBM binding z-score [18]: -0.0757 | PBM binding z-score [19]: 0.344

CAGCCTAGGTCAGGGCCCGTATAGGAGGAACGTT
PBM binding z-score [1]: 1.27 | PBM binding z-score [2]: 1.55 | PBM binding z-score [3]: -1.13 | PBM binding z-score [4]: -1.09 | PBM binding z-score [5]: 0.811 | PBM binding z-score [6]: -0.134 | PBM binding z-score [7]: -0.829 | PBM binding z-score [8]: 0.752 | PBM binding z-score [9]: -0.25 | PBM binding z-score [10]: 3.23 | PBM binding z-score [11]: 2.26 | PBM binding z-score [12]: 2.9 | PBM binding z-score [13]: 3.84 | PBM binding z-score [14]: -0.894 | PBM binding z-score [15]: 1.46 | PBM binding z-score [16]: 1.73 | PBM binding z-score [17]: 0.213 | PBM binding z-score [18]: 0.0568 | PBM binding z-score [19]: -0.478

GCATATAGGTAATACAAGGTGAAAATCCGATTGT
PBM binding z-score [1]: 3.55 | PBM binding z-score [2]: 3.21 | PBM binding z-score [3]: 0.778 | PBM binding z-score [4]: 0.777 | PBM binding z-score [5]: 0.494 | PBM binding z-score [6]: 0.273 | PBM binding z-score [7]: 0.142 | PBM binding z-score [8]: 1.85 | PBM binding z-score [9]: 0.843 | PBM binding z-score [10]: 0.306 | PBM binding z-score [11]: 0.426 | PBM binding z-score [12]: 0.529 | PBM binding z-score [13]: 0.709 | PBM binding z-score [14]: 0.0693 | PBM binding z-score [15]: 0.677 | PBM binding z-score [16]: 3.98 | PBM binding z-score [17]: 0.487 | PBM binding z-score [18]: 0.212 | PBM binding z-score [19]: 0.0319

TCTTGTAAATCAGCAGGTTAAGAAAGCTGGCCAA
PBM binding z-score [1]: 1.8 | PBM binding z-score [2]: -0.234 | PBM binding z-score [3]: -0.435 | PBM binding z-score [4]: -0.222 | PBM binding z-score [5]: 0.0187 | PBM binding z-score [6]: 0.477 | PBM binding z-score [7]: -0.284 | PBM binding z-score [8]: 0.789 | PBM binding z-score [9]: 0.26 | PBM binding z-score [10]: 0.224 | PBM binding z-score [11]: -0.0241 | PBM binding z-score [12]: -0.0885 | PBM binding z-score [13]: -0.347 | PBM binding z-score [14]: 0.924 | PBM binding z-score [15]: 0.361 | PBM binding z-score [16]: 0.32 | PBM binding z-score [17]: -0.393 | PBM binding z-score [18]: 0.539 | PBM binding z-score [19]: -0.269

ACTATTAGATGAGACGAGGGCAACCGATAGGTTG
PBM binding z-score [1]: 0.41 | PBM binding z-score [2]: 0.591 | PBM binding z-score [3]: 1.15 | PBM binding z-score [4]: 1.11 | PBM binding z-score [5]: 1.13 | PBM binding z-score [6]: 0.465 | PBM binding z-score [7]: 0.757 | PBM binding z-score [8]: 0.634 | PBM binding z-score [9]: 1.38 | PBM binding z-score [10]: 0.915 | PBM binding z-score [11]: 1.3 | PBM binding z-score [12]: 0.879 | PBM binding z-score [13]: 1.09 | PBM binding z-score [14]: 0.518 | PBM binding z-score [15]: 0.632 | PBM binding z-score [16]: 1.42 | PBM binding z-score [17]: 0.659 | PBM binding z-score [18]: 0.421 | PBM binding z-score [19]: 0.77

TCGAGTAGGATAGGGGCATTCAGAATGGCGTCGA
PBM binding z-score [1]: 0.794 | PBM binding z-score [2]: -0.24 | PBM binding z-score [3]: -0.499 | PBM binding z-score [4]: -1.34 | PBM binding z-score [5]: 0.0464 | PBM binding z-score [6]: -0.136 | PBM binding z-score [7]: -0.0675 | PBM binding z-score [8]: -0.134 | PBM binding z-score [9]: -0.862 | PBM binding z-score [10]: 0.225 | PBM binding z-score [11]: 0.241 | PBM binding z-score [12]: -0.218 | PBM binding z-score [13]: -0.225 | PBM binding z-score [14]: 0.0984 | PBM binding z-score [15]: 0.155 | PBM binding z-score [16]: 0.209 | PBM binding z-score [17]: -0.171 | PBM binding z-score [18]: -0.000288 | PBM binding z-score [19]: 0.237
